High-throughput results deposited in PubChem BioAssay by National Center for Advancing Translational Sciences (NCATS).
HP1b binding inh – HP1-beta chromodomain-methylated histone interaction inhibition | AID 540317 | P83916 | AlphaScreen HP1-beta / biotin-H3K9me3 peptide binding | 390,000 tested, 0.56% active | Potency, µM (top dose mostly 114 µM), without a hit: top-dose activity change, negative = inhibition, actives largely listed as inhibitors; note: nearly all actives have a fitted effect of over 70% in size
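AlphaScreen: HP1-beta (50 nM) preformed 30 min with biotin-H3(1-18)K9me3 peptide (50 nM) in PBS pH 7.4, 0.01% Tween-20. Compound added for 30 min at RT, then streptavidin donor/nickel chelate acceptor beads (10 ug/mL) for 30 min.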
GLS inh – glutaminase GLS (human) inhibition; Potency, µM (top dose mostly 45.5 µM), inactives show at the highest dose activity change, negative = inhibition, actives largely listed as inhibitors; GLS enzymatic activity, qHTS titration; AID 624170; 410,000 tested, 0.21% active; note: % is set by controls: 0 for no effect and ±100 for the full control effect
Target sequence (O94925 whole entry, looked up): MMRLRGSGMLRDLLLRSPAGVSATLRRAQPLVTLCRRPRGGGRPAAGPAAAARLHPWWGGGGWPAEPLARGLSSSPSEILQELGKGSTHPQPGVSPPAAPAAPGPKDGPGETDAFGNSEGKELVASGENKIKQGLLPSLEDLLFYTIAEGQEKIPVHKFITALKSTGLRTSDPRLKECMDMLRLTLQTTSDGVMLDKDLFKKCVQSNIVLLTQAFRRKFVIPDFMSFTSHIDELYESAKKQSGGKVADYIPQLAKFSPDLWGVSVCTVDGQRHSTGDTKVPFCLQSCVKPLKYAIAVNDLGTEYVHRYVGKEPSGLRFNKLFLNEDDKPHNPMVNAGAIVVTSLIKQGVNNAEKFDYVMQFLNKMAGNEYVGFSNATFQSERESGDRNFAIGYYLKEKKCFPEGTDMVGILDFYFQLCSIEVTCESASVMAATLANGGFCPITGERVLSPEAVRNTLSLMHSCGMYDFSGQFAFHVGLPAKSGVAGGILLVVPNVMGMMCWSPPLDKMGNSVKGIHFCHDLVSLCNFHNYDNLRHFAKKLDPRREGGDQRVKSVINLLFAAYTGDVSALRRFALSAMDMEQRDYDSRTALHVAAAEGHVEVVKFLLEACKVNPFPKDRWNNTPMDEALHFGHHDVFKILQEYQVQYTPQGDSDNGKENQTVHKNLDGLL
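Two-point fluorescence kinetic (t0, 30 min RT) for hKGA; glutamate detected via glutamate oxidase–HRP–Amplex Red. Substrate: 1 mM L-glutamine solution; buffer 45 mM KH2PO4, pH 8.2.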
BAZ2B block – BAZ2B (human) inhibition. AlphaScreen BAZ2B-H3K14Ac peptide displacement. Potency, µM (highest dose often 114 µM), inactives show at the top dose activity change, negative = inhibition, usual class: inhibitors. 360,000 tested, 4.4% active. Q9UIF8; note: % is set by controls: 0 for no effect and ±100 for the full control effect; nearly all actives have a fitted effect of over 60% in size
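In this displacement format the biotinylated H3(5-23) peptide acetylated at Lys14 serves as ligand at 50 nM, with BAZ2B at 50 nM in PBS pH 7.4 containing 0.01% Tween-20. Donor and acceptor beads are 10 ug/mL final.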
G9a block – blocks human histone lysine methyltransferase G9a; Q96KQ7; G9a H3K9 monomethylation, AlphaScreen, 2 h; Potency, µM (highest dose often 102 µM), for inactives: top-dose activity, negative = inhibition, hits mostly inhibitors; 350,000 tested, 8.8% active; AID 504332; note: % is set by controls: 0 for no effect and ±100 for the full control effect; nearly all actives have a fitted effect of over 75% in size
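G9a (20 nM) was preincubated 15 min with compound, then reacted 2 h at room temperature with 500 nM biotin-H3K9 peptide and 20 µM SAM. Monomethyl-H3K9 detected by AlphaScreen using anti-H3K9me1 antibody.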
JMJD2A Tudor – blocks the human JMJD2A Tudor domain; O75164; AlphaScreen JMJD2A-Tudor / H3K4me3 peptide binding; Potency, µM (doses to about 114 µM), for inactives: at the highest dose activity change, negative = inhibition, hits mostly inhibitors; 390,000 tested, 4.4% active; note: % is set by controls: 0 for no effect and ±100 for the full control effect; nearly all actives have a fitted effect of over 50% in size
* = called active by the depositor; ? = inconclusive; nt = no result given; [ ] = another dose, or the depositor's remark. A selection: hits, their analogues and other compounds. The true share with any hit is near 10%. Calls come from the whole dose curve; as a rule, active = well fitted curve in the direction sought with a large enough effect; inconclusive = small, poorly fitted or top-dose-only effect, or another doubt; inactive = no such curve, though single readings can be large; an effect the other way counts as inactive or inconclusive. Potency is the fitted concentration of half-maximal effect.

SMILES	HP1b binding inh	GLS inh	BAZ2B block	G9a block	JMJD2A Tudor
Cc1cc(C)c(S(=O)(=O)/N=C2/C=C(Sc3ncn[nH]3)C(=O)c3ccccc32)cc1C	?	9%	45µM*	1.4µM*	?
O=C(Nc1nnc(SCc2cccnc2)s1)C1CC(=O)N(c2ccccc2)C1 (centres undefined)	34%	4%	-2%	?	-15%
Brc1ccc(-c2nc3ncccn3c2NC2CCCCC2)o1	?	-20%	-33%	10µM*	-34%[57.1 µM]
CCOc1ccc2nc3cc(N=Nc4ccc(N)nc4N)ccc3c(N)c2c1	?	-3%	nt	nt	56µM*
CNc1nc(Cl)nc(Nc2ccccc2)n1	48%	1%	nt	-39%	-6%
Cn1cnnc1SCCC(=O)Nc1ccccc1	25%	1%	0%	14%	7%
CC1CC2=C(C(=O)O1)C(C)Nc1ccccc1N2 (centres undefined)	15%	17%	9%	16%[59 µM]	-7%
O=C(COc1ccccc1Cl)Nc1cccc(S(=O)(=O)NC2=NCCCCC2)c1	26%	1%	-1%	50µM*	-17%
COCCCN1CN(S(=O)(=O)c2ccc(C)cc2C)c2nc3ccccc3nc21	31%	-2%	?	32µM*	-9%
CCOc1cc(CN2CCN(c3cccc(C(F)(F)F)c3)CC2)ccc1OC	?	25%	8.9µM*	22µM*	8.9µM*
COc1ccc(C(c2nnnn2C(C)(C)C)N2CCN(c3nc4ccccc4s3)CC2)cc1 (centres undefined)	24%	-2%	-13%	-41%[59 µM]	-17%
CCC(=O)N1c2ccc(S(=O)(=O)CCC(=O)Nc3ccc(OC)cc3OC)cc2CC1C (centres undefined)	25%[57 µM]	2%	-27%	40µM*	?
CC(C)Oc1ccc(C(=O)N(Cc2ccc(N(C)C)cc2)Cc2ccco2)cc1	?	1%	13µM*	11µM*	25µM*
Cc1cc[n+](-c2nc([O-])sc2/C=N/Nc2ccc([N+](=O)[O-])cc2)cc1	-21%	8%	?	45µM*	-33%
O=C(COC(=O)c1ccc(Cl)c(S(=O)(=O)NCc2ccccc2)c1)NC1CC1	16%	9%	-3%	5%[59 µM]	-23%
COc1cc(/C=C/C(=O)OCC(=O)NC(=O)NCc2ccco2)ccc1OC(F)F	-6%	-6%	nt	nt	?
NS(=O)(=O)c1ccc(NC(=O)CN2CCc3ccccc32)cc1	36%	0%	-3%	nt	-4%
CN(C)c1ccc(C(CNS(=O)(=O)c2ccc(F)cc2)N2CCc3ccccc32)cc1 (centres undefined)	?	3%	10µM*	14µM*	20µM*
CC1=NN(c2ccccc2)C(=O)/C1=C/c1ccc(Cl)cc1	?	-13%	?	40µM*	?
O=C(O)C1CCN(c2nc(-c3ccccc3)nc3c2oc2ccccc23)CC1	27%	24%	-30%	-3%	8%
CCOC(=O)c1cc2c(=O)n3ccccc3nc2n(Cc2ccco2)c1=NC(=O)c1cccnc1	12%	7%	?	56µM*	?
CCOC(=O)c1nc(Nc2ccc(N3CCC(C)CC3)cc2)c2ccccc2n1	?	14%	40µM*	nt	28µM*
C=CCn1c(=S)[nH]c2scc(-c3cccs3)c2c1=O	34%	3%	-36%	-4%[59 µM]	-23%
CCNC(=O)C1CCCN(C(=O)c2ccc(F)c(Cl)c2)CC1 (centres undefined)	nt	3%	nt	nt	nt
Cc1cc(-c2c(C)[nH]n(-c3ccc(Cl)cc3)c2=O)n[nH]1	8%	3%	28µM*	1%	?
SMILES	HP1b binding inh	GLS inh	BAZ2B block	G9a block	JMJD2A Tudor
CCC1Sc2ccc(S(=O)(=O)CCC(=O)Nc3ccc(NC(C)=O)cc3)cc2NC1=O (centres undefined)	25%	3%	-13%	4%[59 µM]	-9%
C/C(CC(=O)NC1CCCCCC1)=N\NC(=O)c1cnccn1	12%	6%	-4%	?	2.2µM*
CCC(=O)Nc1ccccc1-c1nc2ccccc2n(CC(=O)c2ccc(C)c(C)c2)c1=O	8%	-7%	1%	-3%[59 µM]	-17%
COc1ccc([C@H]2C=C(C(=O)O)O[C@@H](OCCCCO)C2)cc1	35%	2%	?	-8%[12.7 µM]	56µM*
CC(=O)C1=C(C)NC(SCc2ccc(C#N)cc2)=C(C#N)C1c1ccco1 (centres undefined)	34%	-3%	-33%	?	20µM*
COc1ccc(Cl)cc1NC(=S)NC(=O)c1ccco1	48%	0%	4%	-11%[12.7 µM]	11%
COc1ccc(N2CCC(CNC(=S)Nc3c(C)cc(C)cc3C)C2)cc1 (centres undefined)	7.1µM*	9%	20µM*	?	35µM*
CCOC(=O)c1cn2nc(-c3ccc(OCC)cc3)cc2nc1C1CCN(C(=O)OC(C)(C)C)CC1	82%	3%	5%	17%	30%
CCc1ccc(-c2cn3nc(C)c(C)nc3n2)cc1	51%	17%	-1%	15%[59 µM]	17%
COc1ccc(/C=C/C(=O)NCCCc2ccccc2)cc1OC	22%	0%	4%	9%[59 µM]	-10%
COc1cc(C(=S)N2CCOCC2)ccc1OC(=O)c1cc([N+](=O)[O-])cc([N+](=O)[O-])c1	?	6%	-22%	7.9µM*	-21%
CC1=NOC(=O)/C1=C\c1ccc(-c2ccc(Cl)c(C(=O)O)c2)o1	?	-6%	79µM*	16µM*	79µM*
Cc1cccc(NC(=O)c2c(NC(=O)c3ccccc3)sc3c2CCC3)c1	108%	-7%	-1%	36%[59 µM]	21%
CN1CCc2c(sc3nc(NN)n(Cc4ccccc4)c(=O)c23)C1	-20%	?	?	45µM*	?
CCOC(=O)CN(Cc1sccc1C)C(=O)Nc1cccc(OC)c1	18%	19%	11%	7%[59 µM]	-10%
O=C(Nc1cccc(Br)c1)c1ccccc1-c1ccccc1	63%	6%	17%	82%[59 µM]	31%
CN1CCN(CC(=O)N2c3ccc(S(=O)(=O)NCCNC(=O)OC(C)(C)C)cc3C(=O)Nc3cccnc32)CC1	?	5%	nt	nt	14µM*
COC(=O)C1CCN(C(=O)COC(=O)c2ccc3[nH]c4c(c3c2)CCCC4)CC1	?	8%	?	50µM*	?
O=C(/C=C/c1ccc2c(c1)OCO2)c1ccc(F)cc1	59%	0%	8%	2%	-9%
Oc1ccc(Cl)cc1-c1cc(-c2ccco2)[nH]n1	7.9µM*	?	40µM*	?	-36%[11.4 µM]
COc1cc2cc(CN(CCc3cccc(C)c3)C(=S)NCCCN(C)C)c(=O)[nH]c2cc1OC	21%	-1%	-9%	-23%[59 µM]	-21%
Cn1c(SCC(=O)N2CCCCCC2)nnc1-c1ccco1	40%	-12%	4%	?	2%
Cc1sc2nc(C3CC3)nc(N3CCN(C(=O)c4ccc(F)cc4)CC3)c2c1C	8%	-2%	?	45µM*	-34%
CC(=O)C[C@H]1c2cc(C(F)(F)F)ccc2S(=O)(=O)N1C1CCCC1	41%	-1%	nt	nt	3%
O=C(CCN1C(=O)/C(=C/c2ccccc2Cl)SC1=S)Nc1cccnc1	49%	-14%	?	-3%	13%
COc1ccccc1C(=O)Nc1ccc2c(c1)nc1n2CCN(C2CCCCC2)C1	6%	20%	-20%[57.1 µM]	32µM*	?
COc1ccc(NC(=O)CNc2ccc(C#N)cc2)cc1	27%	10%	-15%	50µM*	-8%
